# Among all 360,000 compounds or so, about 16,000 (4.4%) were called active. Another 9% or so got no clear call; they are omitted. Calls follow the shape of the dose curve; as a rule, active = well fitted inhibition curve with a large enough effect; inconclusive = small, poorly fitted or top-dose-only effect; inactive = no such curve, though single readings can be large or run the other way. The list comes from a sample in which actives are over-represented; it also holds similar structures and randomly drawn compounds. Where a call stands in place of a potency, no number is given.
# Target: Bromodomain adjacent to zinc finger domain protein 2B (Homo sapiens) (UniProt Q9UIF8)
# Test: qHTS Assay for Inhibitors of BAZ2B; also: nearly all actives have a fitted effect of over 60% in size
# Settings: AlphaScreen BAZ2B-H3K14Ac peptide displacement; series mostly up to 114 µM
# How it was run: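 Protein-peptide AlphaScreen: BAZ2B 50 nM, b-H3K14Ac 50 nM, 1x PBS pH 7.4 + 0.01% Tween-20. Preincubation 30 min RT; cpd 30 min RT (top 110 uM); beads 20 min RT, light-protected.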
# Potency is read from the fitted curve at half-maximal effect.
# Bromodomain adjacent to zinc finger domain protein 2B (Homo sapiens), sequence (Q9UIF8 whole entry, looked up, the tested form may be a part): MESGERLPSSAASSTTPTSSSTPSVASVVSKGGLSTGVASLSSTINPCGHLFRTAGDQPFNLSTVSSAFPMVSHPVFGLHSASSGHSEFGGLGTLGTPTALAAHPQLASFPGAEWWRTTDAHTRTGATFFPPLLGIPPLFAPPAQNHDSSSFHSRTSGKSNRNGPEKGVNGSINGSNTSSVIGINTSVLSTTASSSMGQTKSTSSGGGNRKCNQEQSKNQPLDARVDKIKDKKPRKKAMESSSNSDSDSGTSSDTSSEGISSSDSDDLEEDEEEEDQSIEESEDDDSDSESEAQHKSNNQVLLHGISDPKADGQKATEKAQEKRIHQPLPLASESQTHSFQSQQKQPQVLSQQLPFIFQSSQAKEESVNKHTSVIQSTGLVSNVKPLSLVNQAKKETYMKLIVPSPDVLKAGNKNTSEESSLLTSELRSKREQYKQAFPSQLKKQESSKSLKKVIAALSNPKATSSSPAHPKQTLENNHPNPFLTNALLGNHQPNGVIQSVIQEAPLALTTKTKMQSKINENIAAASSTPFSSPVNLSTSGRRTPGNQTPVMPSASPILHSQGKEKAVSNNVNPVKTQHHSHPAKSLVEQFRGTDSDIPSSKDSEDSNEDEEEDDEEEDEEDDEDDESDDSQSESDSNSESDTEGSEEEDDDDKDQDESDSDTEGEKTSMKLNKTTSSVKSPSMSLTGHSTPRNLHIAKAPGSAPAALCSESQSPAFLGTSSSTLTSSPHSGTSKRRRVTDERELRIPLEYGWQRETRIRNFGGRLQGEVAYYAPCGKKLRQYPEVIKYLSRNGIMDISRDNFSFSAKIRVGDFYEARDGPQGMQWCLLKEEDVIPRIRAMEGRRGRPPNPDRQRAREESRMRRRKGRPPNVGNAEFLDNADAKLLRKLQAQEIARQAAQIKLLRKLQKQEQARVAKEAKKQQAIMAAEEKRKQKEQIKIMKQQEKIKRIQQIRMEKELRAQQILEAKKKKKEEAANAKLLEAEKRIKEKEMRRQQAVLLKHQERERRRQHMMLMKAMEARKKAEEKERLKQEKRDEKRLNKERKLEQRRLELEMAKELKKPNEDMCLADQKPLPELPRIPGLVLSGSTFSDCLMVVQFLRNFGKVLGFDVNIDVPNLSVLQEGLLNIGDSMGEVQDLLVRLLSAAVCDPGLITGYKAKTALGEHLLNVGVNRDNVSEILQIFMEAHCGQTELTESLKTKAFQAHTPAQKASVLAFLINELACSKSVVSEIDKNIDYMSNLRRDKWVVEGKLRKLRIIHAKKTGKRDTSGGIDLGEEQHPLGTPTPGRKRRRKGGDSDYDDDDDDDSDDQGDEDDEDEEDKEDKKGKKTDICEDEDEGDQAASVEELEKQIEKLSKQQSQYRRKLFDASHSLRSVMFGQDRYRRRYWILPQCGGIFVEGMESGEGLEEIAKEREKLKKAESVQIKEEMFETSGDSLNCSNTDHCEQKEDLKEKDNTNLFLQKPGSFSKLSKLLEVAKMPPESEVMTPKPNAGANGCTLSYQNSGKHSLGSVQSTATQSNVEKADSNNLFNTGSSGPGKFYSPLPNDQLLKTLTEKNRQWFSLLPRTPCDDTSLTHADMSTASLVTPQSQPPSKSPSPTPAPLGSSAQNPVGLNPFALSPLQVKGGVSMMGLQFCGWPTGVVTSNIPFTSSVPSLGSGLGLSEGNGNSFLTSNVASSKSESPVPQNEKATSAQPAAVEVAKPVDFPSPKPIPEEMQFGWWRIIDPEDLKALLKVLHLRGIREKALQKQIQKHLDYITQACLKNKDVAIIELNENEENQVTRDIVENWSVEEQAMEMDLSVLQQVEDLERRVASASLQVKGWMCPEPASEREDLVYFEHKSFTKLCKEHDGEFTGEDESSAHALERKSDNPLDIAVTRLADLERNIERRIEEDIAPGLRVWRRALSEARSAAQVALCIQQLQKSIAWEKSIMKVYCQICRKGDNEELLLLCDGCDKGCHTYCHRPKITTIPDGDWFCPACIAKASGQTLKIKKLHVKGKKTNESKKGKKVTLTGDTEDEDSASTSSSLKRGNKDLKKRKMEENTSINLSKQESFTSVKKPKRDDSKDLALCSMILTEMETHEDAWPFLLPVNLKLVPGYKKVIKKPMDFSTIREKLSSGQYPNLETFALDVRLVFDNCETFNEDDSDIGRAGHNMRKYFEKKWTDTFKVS
row,Structure (SMILES),Potency
1,CCC1CCCCN1Cc1c(O)ccc2c(=O)c(Oc3ccccc3Cl)c(C(F)(F)F)oc12 (stereo not given),inactive
2,CC(=O)n1c(C=Nc2ccccc2)c(O)c2ccccc21,inactive
3,CCOc1ccc(S(=O)(=O)c2cn(Cc3ccccc3)c3ccc(OCC)cc3c2=O)cc1,inactive
4,COc1ccc(/C=N/OCC(=O)N(Cc2ccccc2)c2ccccc2C(=O)O)cc1,inactive
5,Cc1ccc(NC2=C(c3ccc(C(F)(F)F)cc3)C(=O)c3ccccc32)cc1F,inactive
6,COc1ccccc1/C=C/C=N/NC(=O)CN1CCN(Cc2ccccc2)CC1,inactive
7,COc1ccc(-c2noc(CSc3nc4ccc(C)cc4[nH]3)n2)cc1,inactive
8,COc1ccc(N2C(=O)CS(=O)(=O)C23C(=O)N(Cc2ccc(C)cc2)c2ccccc23)cc1Cl (stereo not given),inactive
9,Cc1cccc(C)c1NC(=O)CSc1ccc([N+](=O)[O-])cn1,inactive
10,Cc1cc(C)c2oc(-c3cccc(NC(=O)c4cccc(F)c4)c3C)nc2c1,inactive
11,CCc1ccccc1NC(=O)c1ccc2nc(CCc3ccccc3)oc2c1,inactive
12,CN(CC#CCC(c1ccccc1)c1ccccc1)C(C)(C)C,inactive
13,CSc1c(SCc2ccccc2)cnn(Cc2ccccc2)c1=O,inactive
14,N#Cc1ccc(CSc2nnc(-c3ccccn3)n2-c2ccc(Cl)cc2)cc1,50.1 µM (active)
15,CSc1ccc(/C=N/N2CCN(Cc3ccccc3Cl)CC2)cc1,25.1 µM (active)
16,Cc1cccc(S(=O)(=O)c2cn(Cc3ccccc3)c3cc(N4CCOCC4)c(F)cc3c2=O)c1,inactive
17,S=c1[nH]nc(COc2ccccc2)n1-c1ccccc1,inactive
18,Nc1ccc(Nc2ccccc2)cc1,35.5 µM (active)
19,Cc1cnc(NC(=O)C2CCCC2)s1,inactive
20,C/C=C\C=C\C(=O)N1CC2(CC(c3cccc(NC(=O)/C(C)=C\C)c3)=NO2)C[C@H]1C(N)=O (stereo not given in full),inactive
21,COc1ccc(CCNc2nc(-c3ccc(F)cc3)cc(C(F)(F)F)n2)cc1OC,inactive
22,CCOC(=O)c1c(NC(=O)c2cc(-c3ccc(Cl)cc3)on2)sc2c1CCCC2,inactive
23,COc1ccc(CNC(=O)/C(C#N)=C/c2cccc(OC)c2OC)cc1,inactive
24,CN(C)c1ccc(Nc2c3c4c(cccc4n(C)c2=O)C(=O)c2ccccc2-3)cc1,1.58 µM (active)
25,Cc1cccc(N2CCN(C(=O)c3cnc(N4CCCC4)nc3C)CC2)c1C,inactive

row,Structure (SMILES),Potency
1,Cc1nn(C(C)C(=O)NCCC2=CCCCC2)c(=O)c2nn(-c3ccccc3)c(C)c12 (stereo not given),inactive
2,Oc1ccc(Br)cc1C=Nc1ccc2[nH]ncc2c1,inactive
3,COc1ccc(-c2cn3nc(N4CCC(C(=O)Nc5cccc(C)c5C)CC4)sc3n2)cc1,inactive
4,CC(C)NC(=O)C(=O)N/N=C/c1ccco1,inactive
5,COc1ccc(N2CCN(C(=O)C3CCN(C(=O)c4ccccc4Cl)CC3)CC2)cc1,inactive
6,Cc1cc(C(=O)Nc2nnc(C3CC3)s2)c(C)s1,inactive
7,O=C(CSc1nccn1Cc1ccc(Cl)cc1)NCc1ccccc1,inactive
8,NC1=NN(c2cccc(C(=O)O)c2)C(=O)C1,inactive
9,COc1ccc(Cc2nnc(NC(=O)Cc3cccs3)s2)cc1,44.7 µM (active)
10,O=C(COc1ccc(Cl)cc1Cl)N/N=C/c1ccccn1,inactive
11,CCC(CC)c1nn2cc(-c3ccccc3)nc2s1,inactive
12,CC1CCCN(CC(O)COCc2ccccc2)C1 (stereo not given),inactive
13,Nc1ccc(C(=O)NCc2ccccc2)cc1,inactive
14,O=C(N/N=C/c1ccccn1)C12CC3CC(CC(C3)C1)C2,inactive
15,CC(=O)Nc1ccc(NC(=O)c2cc3sccc3n2Cc2ccc(F)cc2)cc1,inactive
16,COC(=O)C(NC(C)=O)(Nc1nc2c(s1)CCCC2)C(F)(F)F (stereo not given),56.2 µM (active)
17,CN(Cc1ccccc1)C(=O)CCS(=O)(=O)c1cc(Br)cc2c1N(C(=O)C1CC1)CC2,inactive
18,O=C1CCCC(O)=C1N=Nc1ccc(S(=O)(=O)N2CCOCC2)cc1,79.4 µM (active)
19,O=C(c1cccs1)N(C(=O)c1cccs1)c1ccccn1,inactive
20,CCOC(=O)c1ccc(NC(=O)C2CC(=O)N(c3ccc(C(C)C)cc3)C2)cc1 (stereo not given),inactive
21,O=C(Nc1ccc2nc(SCCOc3ccccc3)sc2c1)c1ccco1,inactive
22,O=C(Cn1ccc(=O)[nH]c1=O)Nc1ccc(C(=O)O)c(O)c1,inactive
23,Cc1cccc(C)c1OCC(=O)NC(Cc1c[nH]c2ccccc12)C(=O)O (stereo not given),inactive
24,COc1cccc(C(=O)NC(=O)Nc2ccc(-c3cc(C(F)(F)F)nn3-c3ccccc3)cc2)c1,inactive
25,O=C(Nc1ccc(Br)cc1)c1ccc(Br)c(S(=O)(=O)NCc2ccccc2)c1,inactive

row,Structure (SMILES),Potency
1,COc1cc(CC(=O)Nc2nc(-c3ccc(F)c(F)c3)cs2)cc(OC)c1OC,inactive
2,COc1ccc2ccccc2c1CNCc1ccccn1,79.4 µM (active)
3,CCCC1CCC(=NNC(=S)NCCc2ccccc2)CC1 (stereo not given),10 µM (active)
4,Cc1ccc(S(=O)(=O)c2c(Nc3cccc(Cl)c3)sc(C(=O)c3ccc4c(c3)OCO4)c2N)cc1,inactive
5,COc1ccc(CCNc2ncnc3onc(-c4ccc(Cl)cc4)c23)c(OC)c1,inactive
6,Oc1ccccc1CN1CCN(C(c2ccccc2)c2ccccc2)CC1,50.1 µM (active)
7,CCc1nnc(SCc2nc(-c3cccc(C)c3)oc2C)c2cc3sc(C)cc3n12,inactive
8,Clc1cccc(-n2ncc3c(NCCc4ccccc4)ncnc32)c1,inactive
9,COc1cc(CNC(=O)c2cc3n(n2)CCCN(Cc2cccc(F)c2)C3=O)cc(OC)c1OC,inactive
10,COC(=O)C1=CN(Cc2ccc(OC)cc2)C=C(C(=O)OC)C1c1ccc(O)c(OC)c1,inactive
11,COc1ccc(-c2nc3sc(CCNS(=O)(=O)c4ccc(F)c(C)c4)c(C)n3n2)cc1,inactive
12,CCOC(=O)c1c(NC(=O)CSc2nccc(=O)[nH]2)sc(C)c1C,inactive
13,Cc1ccc(Nc2nc(C)cc(C)c2C(N)=O)cc1,inactive
14,Cc1cc(C(=O)N/N=C/c2cc([N+](=O)[O-])cc(C)c2O)n[nH]1,25.1 µM (active)
15,N#Cc1nc(COc2ccc(-c3ccccc3)cc2)oc1NCc1cccnc1,11.2 µM (active)
16,COc1cc(C(CC(=O)NCCC(C)C)N2Cc3ccccc3C2=O)cc(OC)c1OC (stereo not given),inactive
17,CN(C)CCOC1c2ccccc2-c2ccccc21,inactive
18,Cc1cc(C(=O)OCC(=O)NCc2ccco2)c(C)n1-c1ccccc1,inactive
19,CCC1=C/C(=C\c2ccc3c(c2)OCO3)C(=O)S1,44.7 µM (active)
20,O=C(CN1C(=O)S/C(=C\c2ccccc2Cl)C1=O)NC1C=CS(=O)(=O)C1 (stereo not given),inactive
21,CCn1cc2nc(SCc3cccc(F)c3)n(CCc3ccccc3)c(=O)c2n1,inactive
22,NC(=O)NC(CC(=O)NNC(=O)c1ccccn1)c1ccc(Cl)cc1 (stereo not given),inactive
23,Cc1ccc(NC(=O)CN2C(=O)C(c3ccc(F)cc3)=NC23CCCCCC3)c(C)c1,inactive
24,COCCNC(=O)c1ccc2c(c1)N(Cc1cccc(Cl)c1)C(=O)c1ccccc1S2(=O)=O,inactive
25,CCOC(=O)C1CCCN(C(=O)c2ccc3c(c2)sc2nc(-c4ccc(CC)cc4)cn23)C1 (stereo not given),inactive

row,Structure (SMILES),Potency
1,CCC(CC)c1nnc(NC(=O)C2=COCCO2)s1,inactive
2,COc1ccc(OCc2n[nH]c(=S)n2N)cc1,56.2 µM (active)
3,COc1cccc(N2CCN(S(=O)(=O)c3ccc4c(c3)CCCN4C(C)=O)CC2)c1,inactive
4,COc1ccc(C)cc1NC(=O)COCc1cc(-c2cccs2)on1,inactive
5,COC(=O)c1scc(-c2ccccc2)c1S(=O)(=O)Nc1ccccc1,inactive
6,COc1cc(C(=O)N[C@@H](C)C(=O)NCc2ccco2)cc(OC)c1OC,inactive
7,Cc1ccccc1CN1CCC(CNC(=O)c2cc3ccc4cccnc4c3[nH]2)CC1,inactive
8,CC(C)(C)NC(=O)CSc1nc(-c2ccc(F)cc2)cc(C(F)(F)F)n1,inactive
9,Cc1cc(C)c(NC(=O)Cn2c(SCC(=O)NCc3ccccc3)nc3ccccc32)c(C)c1,inactive
10,CCOC(=O)c1cc2c(=O)n3ccccc3nc2n(CCCOC)c1=NC(=O)C(C)(C)Oc1ccc(Cl)cc1,inactive
11,O=C(CS(=O)(=O)c1cccc2nsnc12)N1CCN(c2cccc(Cl)c2)CC1,inactive
12,Cc1ccc(NC(=O)c2cccnc2C(=O)Nc2ccc(C)cc2)cc1,inactive
13,COc1ccc(NC(=S)NCCN2CCC(C)CC2)cc1,inactive
14,Cc1ccc(-c2nc(SCC(=O)Nc3ccccc3OC(F)F)c3c(C)c(C(=O)O)sc3n2)cc1,44.7 µM (active)
15,CCOC(=O)C1CCCN(C(=O)c2ccc(-n3ccc4ccccc43)s2)C1 (stereo not given),inactive
16,Cc1cccc(N2CCN(C(=O)Cn3ncc4c5ccccc5n(C)c4c3=O)CC2C)c1 (stereo not given),inactive
17,C/C(=C\C(=O)c1ccccc1)Nc1cccc(O)c1,50.1 µM (active)
18,COc1ccc(-c2onc(C)c2C)cc1S(=O)(=O)NCC1CCN(Cc2cccc(F)c2)CC1,inactive
19,COc1ccccc1NC(=O)CSc1oc(-c2ccco2)nc1S(=O)(=O)c1ccc(Br)cc1,inactive
20,Cc1cc(N=Nc2ccc3ccccc3c2)ccc1O,28.2 µM (active)
21,Cc1ccc(OCC(=O)Nc2ccc(Cl)c(-c3nc4ccccc4[nH]3)c2)cc1C,inactive
22,CCn1ccnc1CN1CCCC(C(=O)c2ccc3c4c(cccc24)CC3)C1 (stereo not given),50.1 µM (active)
23,Cc1cccc(NC(=O)CSc2nnc(CNC(=O)c3cccc(C)c3)n2-c2ccccc2)c1,inactive
24,CCc1ccc(NC(=O)N2CCN(C(=O)c3nsc4ccccc34)CC2)cc1,inactive
25,CCOC(=O)c1c(NC(=O)CSc2nnc(CN3CCOCC3)n2C)sc2c1CCCC2,inactive

# — PubChem BioAssay AID504333 (National Center for Advancing Translational Sciences (NCATS), 2011)
